Source: PubChem (several laboratories)
CYP2C19 inhib: blockers of cytochrome P450 2C19 activity – biochemical, luminescence, ADME assay, primary screen. 21% of 96,000 active. AID 778, 2007. inhibition, % at 5 µM. CYP2C19 Supersomes, luciferin-H EGE luminescence, 30 min. P33261;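 active = CYP2C19 inhibition above a set limit at 5 µM in the primary screen, cut at about 50% in these data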;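 note: plate controls were negative control wells for no effect and 2.5 mM tranylcypromine positive control for full effect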
CYP2C19 act: human CYP2C19 activators, primary screen, biochemical, luminescence. 96,000 tested, under 10 active. Cytochrome P450 2C19 (Homo sapiens), P33261. activation factor at 5 µM. recombinant CYP2C19, luciferin-H EGE luminescence; active compounds read high; 0 = fully inhibited enzyme, 1 = untreated enzyme;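 active = activation factor of at least 2 at 5 µM in the primary screen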;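 note: 0 = wells with 2.5 mM tranylcypromine and 1 = vehicle-only wells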
F-actin modifier: modifiers of F-actin cytoskeleton organization, primary screen, imaging, HUVEC, phalloidin staining, high-content imaging; 0.18% of 91,000 active; HUVEC TNFa F-actin phalloidin imaging; inhibition, % at 2 µM;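 active = inhibition above the batch mean plus 3 SD and confirmed as a hit by visual image inspection, cut at about 30% in these data, passing the limit was not always enough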
CYP2C9 inh: blockers of cytochrome P450 2C9 activity – biochemical, luminescence, ADME assay, primary screen | inhibition, % at 5 µM | CYP2C9 Supersomes, luciferin-H conversion | 20% of 96,000 active | P11712;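 active = blocking of liver enzyme CYP2C9 beyond about 50% at 5 µM, limit read from the data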
Target sequence (P11712 whole entry, looked up): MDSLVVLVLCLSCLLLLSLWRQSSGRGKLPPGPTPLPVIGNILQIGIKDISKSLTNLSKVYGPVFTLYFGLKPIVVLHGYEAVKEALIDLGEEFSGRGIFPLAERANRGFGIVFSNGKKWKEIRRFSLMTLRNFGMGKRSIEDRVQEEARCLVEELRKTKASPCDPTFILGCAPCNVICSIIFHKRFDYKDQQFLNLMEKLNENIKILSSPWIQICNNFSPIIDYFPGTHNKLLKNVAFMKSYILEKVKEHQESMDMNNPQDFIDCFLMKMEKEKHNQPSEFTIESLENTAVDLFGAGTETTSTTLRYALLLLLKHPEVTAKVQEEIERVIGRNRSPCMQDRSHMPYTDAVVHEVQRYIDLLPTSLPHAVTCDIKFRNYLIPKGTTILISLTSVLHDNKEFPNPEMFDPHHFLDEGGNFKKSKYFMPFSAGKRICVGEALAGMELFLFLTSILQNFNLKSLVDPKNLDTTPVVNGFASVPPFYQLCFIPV
CYP2C9 act: human CYP2C9 activators, primary screen, biochemical, luminescence. Cytochrome P450 2C9 (Homo sapiens), P11712. recombinant CYP2C9, luciferin-H conversion; active compounds read high; factor 1 = untreated enzyme, 0 = blocked. activation factor at 5 µM. 1.4% of 96,000 active. AID 1024, 2008;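 active = activation factor of 2 or more for CYP2C9 at a 5 µM dose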;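 note: 0 = sulfaphenazole-blocked wells and 1 = vehicle-only wells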
E-sel TNF inh: E-selectin induction blockers in HUVEC – imaging, immunofluorescence, high content, primary screen | HUVEC TNFa-induced E-selectin immunofluorescence | inhibition, % at 2 µM | 0.71% of 120,000 active | AID 1246, 2008;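 active = inhibition above the batch mean plus 3 SD, and confirmed as a hit on visual image review, cut at about 43% in these data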;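 note: 0% = TNF-stimulated DMSO wells and 100% = unstimulated control wells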
An asterisk follows results filed as active; · = no result given. Most compounds without a hit are left out; they make up all but 22% or so of the library.

SMILES	CYP2C19 inhib	CYP2C19 act	F-actin modifier	CYP2C9 inh	CYP2C9 act	E-sel TNF inh
Cn1nnnc1SCc1ccccc1[N+](=O)[O-]	12	0.9	0	2	1	-1
Cc1ccc(N2CCN(CC3CC=CCC3)CC2)cc1 (stereo not given)	60*	0.4	44	5	0.9	5
O=C(O)C1CCCCC1C(=O)Nc1cccc(C(=O)N2CCCCC2)c1 (stereo not given)	-3	1	3	5	1	5
CCn1ncc(/C=N/N=C2\CCC3C4CCc5cc(O)ccc5C4CCC23C)c1C (stereo not given)	48	0.5	4	80*	0.2	-9
CCCCC1C(C#N)=C(C)NC2=C1C(=O)CC(C)(C)C2 (stereo not given)	90*	0.1	-4	86*	0.1	0
CCOC(=O)C1=C(C)OC(N)=C(C#N)C1c1cc(OC)c2c(c1)OCO2 (stereo not given)	84*	0.2	·	66*	0.3	12
COc1cccc(CNn2cnnc2)c1OCc1ccc(F)cc1	86*	0.1	-17	57*	0.4	-4
COc1ccccc1C1(CC(=O)N2CCCCC2)CCOC(C(C)C)C1 (stereo not given)	50*	0.5	-1	34	0.7	20
O=C(CN1CCCCCC1)N/N=C/c1cccs1	28	0.7	-9	12	0.9	·
O=C(c1cn(-c2ccccc2)nc1-c1cccs1)N1CCN(c2ccc(F)cc2)CC1	84*	0.2	0	74*	0.3	-4
O=C(NC(=S)Nc1ccc(NC(=O)c2cccs2)cc1)c1cc2ccccc2o1	·	·	·	·	·	-3
O=C(NO)c1ccccc1C(F)(F)F	·	·	·	·	·	-28
CN1CCN(c2cc3c(c4c2[nH]c2ccccc24)C(=O)CC(C)(C)C3)CC1	61*	0.4	9	78*	0.2	14
CCc1nnc(NC(=O)C2CCCN2S(=O)(=O)c2ccc(F)cc2)s1 (stereo not given)	76*	0.2	26	86*	0.1	9
COc1ccccc1NC(=O)C1=C(C)NC(=O)NC1c1ccccc1F (stereo not given)	-7	1.1	·	-60	1.6	3
CC1CCN(C(=O)CSc2nc3ccccc3c(=O)n2Cc2ccc3c(c2)OCO3)CC1	62*	0.4	14	67*	0.3	-7
c1cncc(-c2nnc(SCCSc3nnc(-c4cccnc4)o3)o2)c1	·	·	2	·	·	-48
CN1CCCc2cc3c(C(F)(F)F)cc(=O)oc3nc21	14	0.9	21	10	0.9	12
CCOC(=O)c1ccc(NC(=O)CSc2nnc(CNC(=O)c3c(F)cccc3Cl)o2)cc1	24	0.8	4	58*	0.4	8
CCNC(=S)NNC(=O)c1cccn(Cc2ccc(Cl)cc2)c1=O	0	1	9	-1	1	-13
O=C1C(C=NCc2ccco2)=C(O)c2ccccc21	9	0.9	·	15	0.9	-17
COC(=O)COc1ccc(S(=O)(=O)NCc2ccncc2)cc1	99*	0	-4	70*	0.3	0
CCc1ccc(OCc2nnc(SCC(=O)NCc3ccco3)o2)cc1	32	0.7	1	-13	1.1	·
CCn1c(COc2ccc3c(c2)OCO3)nnc1SCC(=O)c1ccc(Cl)cc1	-10	1.1	·	51*	0.5	10
NCc1ccc(-c2nc3ccccc3o2)cc1	98*	0	·	70*	0.3	·
SMILES	CYP2C19 inhib	CYP2C19 act	F-actin modifier	CYP2C9 inh	CYP2C9 act	E-sel TNF inh
COCCCNC(=O)Cc1ccccc1OC	-12	1.1	·	13	0.9	12
CS(=O)(=O)Cc1cc(Sc2ccccc2)nc(-c2ccncc2)n1	·	·	·	·	·	-7
O=C(CN1CCN(C(=O)c2ccco2)CC1)Nc1ccc2c(c1)OCCO2	4	1	-5	16	0.8	9
CCOC(=O)N1CCN(C(=O)C2CCN(S(=O)(=O)c3c(C)cc(C)cc3C)CC2)CC1	22	0.8	·	-241	3.4*	19
COc1cc(NC(=O)c2cccs2)c(C(=O)OCC(=O)NCc2ccco2)cc1OC	27	0.7	·	82*	0.2	-6
CC(C)(C)C(=O)N1CCN(c2c(Cl)cccc2[N+](=O)[O-])CC1	65*	0.4	-2	85*	0.1	-29
CCCC(=O)CN1C(=O)C2(OCCO2)c2ccccc21	6	0.9	·	11	0.9	-17
